Sampled rows, rich in hits. Any-hit rate of the full collection: about 7.8%.
NOMO-1 viab – STK33 inhibitor candidate reducing NOMO-1 cell viability; inhibition, % (test concentration not listed); NOMO-1 AML viability, CellTiter-Glo luminescence, 72 h; 37,000 compounds, 7.5% hits; in the data active = inhibition above about 80%
MITF inh – blocks MITF activity | TRPM1 promoter luciferase, luminescence, 24 h | inhibition, % (no concentration beside the values) | 37,000 compounds, 0.28% hits | AID 2240; in the data active = inhibition above about 85%;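 note: human melanocyte line stably carrying TRPM1 promoter luciferase reporter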
Shh pathway inh – Sonic Hedgehog pathway inhibition; Shh-LIGHT2 Gli-luciferase reporter, 30 h; inhibition, % (no concentration beside the values); 22,000 compounds, 2.1% hits;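 active = mean inhibition across valid replicates above about 65%, limit read from the data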;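 note: pathway switched on by Shh-conditioned medium diluted 1 in 25 in low serum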
Active calls of the source: *; u = inconclusive; x = no result given.

SMILES	NOMO-1 viab	MITF inh	Shh pathway inh
COc1ccc(S(=O)(=O)Nc2ccc3c(c2)C(=O)N([C@H](C)CO)C[C@H](C)[C@@H](CN(C)S(=O)(=O)c2ccccc2)OCCCC[C@@H](C)O3)cc1	25	1	63
C[C@H]1CN([C@@H](C)CO)C(=O)c2cc(NC(=O)Nc3ccc(C(F)(F)F)cc3)ccc2O[C@@H]1CN(C)Cc1ccc(-c2ccccc2)cc1	107*	1	x
C[C@H]1CN([C@@H](C)CO)C(=O)Cc2cc(NC(=O)C3CCCCC3)ccc2O[C@H]1CN(C)Cc1ccc(Oc2ccccc2)cc1	27	-10	28
CC(C)NC(=O)Nc1cccc2c1O[C@@H](CN(C)C(=O)Nc1ccc(C(F)(F)F)cc1)[C@@H](C)CN([C@H](C)CO)C2=O	21	6	-18
CN1CCN(C(=O)CN(c2cc(C(F)(F)F)ccc2Cl)S(=O)(=O)c2ccccc2)CC1	9	9	x
O=C(CSc1nc(-c2ccccc2)cc(C(F)(F)F)n1)c1ccccc1	15	-3	x
CCOc1ccc(C(Nc2cccc(C)n2)c2ccc3ccc(C)nc3c2O)cc1 (configuration not stated)	106*	49	x
COc1ccc(S(=O)(=O)Nc2cccc3c2O[C@H](CN(C)Cc2ccc(Oc4ccccc4)cc2)[C@H](C)CN([C@H](C)CO)C3=O)cc1	60	5	-14
CS(=O)(=O)N1CCN(CC(O)Cn2c3ccc(Cl)cc3c3cc(Cl)ccc32)CC1 (configuration not stated)	20	-10	x
C[C@@H]1CN([C@H](C)CO)C(=O)Cc2cc(NC(=O)Nc3ccc4c(c3)OCO4)ccc2O[C@H]1CN(C)Cc1ccc(Oc2ccccc2)cc1	117*	10	u
C[C@@H]1CN([C@H](C)CO)C(=O)c2cccc(NC(=O)Nc3ccccc3)c2O[C@@H]1CN(C)Cc1ccc(Cl)c(Cl)c1	u	12	25
C[C@@H]1CN([C@@H](C)CO)C(=O)c2cccc(NC(=O)Nc3cccc4ccccc34)c2O[C@H]1CN(C)C(=O)Nc1ccc(C(F)(F)F)cc1	44	20	4
CCN(CC)C(=O)C(c1ccccc1)c1ccccc1	25	-10	-3
OCCCn1c(-c2ccccc2)cn2c3ccccc3nc12	-8	98*	x
Cc1ccc(S(=O)(=O)N(C)C[C@@H]2Oc3c(NC(=O)C4CC4)cccc3C(=O)N([C@@H](C)CO)C[C@@H]2C)cc1	16	-10	-48
COc1ccc(NC(=O)Nc2ccc3c(c2)CC(=O)N([C@@H](C)CO)C[C@H](C)[C@H](CN(C)Cc2ccncc2)O3)cc1	0	-4	24
C[C@@H]1CN([C@@H](C)CO)C(=O)c2cccc(NS(=O)(=O)c3cccs3)c2O[C@@H]1CN(C)C(=O)Nc1cccc2ccccc12	29	6	22
C[C@H](CO)N1C[C@H](C)[C@@H](CN(C)C(=O)Nc2cccc3ccccc23)Oc2c(NC(=O)C3CCCCC3)cccc2C1=O	-3	9	16
Cc1ccc(S(=O)(=O)N(C)CC(=O)Nc2ccc([N+](=O)[O-])cc2)cc1	6	14	x
C[C@H](CO)N1C[C@H](C)[C@@H](CN(C)S(=O)(=O)c2cn(C)cn2)Oc2ccc(NS(=O)(=O)c3cccs3)cc2C1=O	11	-1	-14
C[C@H](CO)N1C[C@H](C)[C@H](CN(C)S(=O)(=O)c2cn(C)cn2)Oc2ccc(NC(=O)Nc3ccc(C(F)(F)F)cc3)cc2CC1=O	125*	10	-10
COc1ccc(S(=O)(=O)N(C)C[C@H]2OCCCC[C@@H](C)Oc3ccc(NC(=O)NC4CCCCC4)cc3C(=O)N([C@H](C)CO)C[C@@H]2C)cc1	24	13	18
N#Cc1ccc(CSc2nc(-c3cccs3)c3c(c2C(=O)O)CCCC3)cc1	11	-8	u
C[C@@H]1CN([C@H](C)CO)C(=O)Cc2cc(NC(=O)CCC(F)(F)F)ccc2O[C@H]1CN(C)Cc1ccc(Oc2ccccc2)cc1	94*	14	-22
C[C@@H]1CCCCO[C@H](CN(C)C(=O)c2ccncc2)[C@@H](C)CN([C@H](C)CO)C(=O)c2cc(N(C)C)ccc2O1	4	-19	-18
SMILES	NOMO-1 viab	MITF inh	Shh pathway inh
CCCC(=O)Nc1ccc2nc(SCc3ccccc3C#N)sc2c1	42	-59	x
COc1ccc(CC(=O)Nc2cccc(-c3nc4cc5ccccc5cc4[nH]3)c2)cc1	135*	-3	x
COc1ccc(OC)c(-n2c(CN3CCC(C(N)=O)CC3)nc3ccccc3c2=O)c1	27	4	x
CC1(C)CC[C@]2(C(=O)O)CC[C@]3(C)C(=CCC4[C@@]5(C)CC[C@H](O[C@@H]6O[C@H](CO)[C@@H](O)[C@H](O)[C@H]6O)[C@@](C)(CO)C5CC[C@]43C)[C@@H]2C1 (some centres not stated)	x	x	88*
Cc1ccc(S(=O)(=O)Nc2cccc3c2O[C@@H](CN(C)Cc2ccc(C(F)(F)F)cc2)[C@@H](C)CN([C@@H](C)CO)C3=O)cc1	17	12	7
C[C@H]1CN([C@@H](C)CO)C(=O)Cc2cc(NC(=O)c3ccncc3)ccc2O[C@@H]1CN(C)Cc1ccc(-c2ccccc2)cc1	19	-4	17
Cc1ccc(S(=O)(=O)Nc2ccc3c(c2)C(=O)N([C@@H](C)CO)C[C@H](C)[C@H](CN(C)Cc2ccc(C(=O)Nc4ccccc4N)cc2)O3)cc1	110*	34	x
COc1cccc(C(=O)COc2cccc(NC(=O)c3cccc([N+](=O)[O-])c3)c2)c1	u	55	x
C[C@@H]1CN([C@@H](C)CO)C(=O)Cc2cc(NC(=O)Nc3ccc4c(c3)OCO4)ccc2O[C@@H]1CN(C)Cc1ccc(Oc2ccccc2)cc1	107*	35	48
C[C@@H]1CCCCO[C@H](CN(C)Cc2ccc(C(F)(F)F)cc2)[C@@H](C)CN([C@H](C)CO)C(=O)c2cc(NC(=O)c3ccncc3)ccc2O1	18	-5	x
O=C(CC1NC(=O)NC1=O)Nc1ccc(F)cc1 (configuration not stated)	-22	-7	x
CCC(C(=O)Nc1ccccc1C(=O)N1CCOCC1)N1C(=O)c2ccccc2C1=O (configuration not stated)	-4	-22	x
C[C@@H]1CN([C@@H](C)CO)C(=O)c2cccc(NS(=O)(=O)c3ccc(F)cc3)c2O[C@@H]1CN(C)Cc1ccc(-c2ccccc2)cc1	84*	-2	6
Cc1cccc(NC(c2ccccc2)c2ccc3ccc(C)nc3c2O)n1 (configuration not stated)	102*	39	x
O=C(CSc1nc2ccccc2[nH]1)Nc1cccc2ccccc12	13	40	x
COc1cc2c(cc1NC(=S)NCc1ccco1)oc1ccccc12	93*	-6	x
NC(=O)CSc1nc(-c2ccccc2)nc2sc3c(c12)CCCC3	18	-37	x
CC(=O)Nc1nonc1-c1nc2ccccc2n1Cc1cccc2ccccc12	118*	38	x
Cc1ccccc1NC(=O)CSc1nc2cc3ccccc3cc2[nH]1	115*	-3	x
CC(C)NC(=O)Nc1ccc2c(c1)CC(=O)N([C@@H](C)CO)C[C@H](C)[C@H](CN(C)CC1CC1)O2	6	1	x
C[C@@H]1CN([C@H](C)CO)C(=O)c2cc(NC(=O)c3ccncc3)ccc2O[C@H]1CN(C)C	-12	1	10
C=C1C(=O)O[C@H]2C[C@@H](C)[C@@H]3CCC(=O)[C@@]3(C)C[C@H]12	117*	19	-7
CNC[C@H]1Oc2c(NS(=O)(=O)c3ccc(OC)cc3)cccc2C(=O)N([C@H](C)CO)C[C@H]1C	21	-1	-3
COc1ccc(OC(C)C(=O)Nc2ccc(C(N)=O)cc2)cc1 (configuration not stated)	-5	-1	x
CC(=O)O[C@H]1C(=O)[C@@]2(C)C([C@H](OC(=O)c3ccccc3)[C@]3(O)C[C@H](OC(=O)[C@H](O)[C@@H](NC(=O)c4ccccc4)c4ccccc4)C(C)=C1C3(C)C)[C@]1(OC(C)=O)CO[C@@H]1C[C@@H]2O (some centres not stated)	98*	19	-43
